{"source": "PubChem BioAssay AID588726", "about": "(The Scripps Research Institute Molecular Screening Center, 2011)", "note": "Out of some 360,000 compounds screened, about 8,200 (2.3%) were called active. The entries come from a sample that favours actives as a whole. A number with no mark means an inactive call. No stated cut-off is given here; in the data, active means inhibition above about 27%; inactive means the rest.", "data": [{"target": "Fructose-bisphosphate aldolase (Mycobacterium tuberculosis (strain ATCC 25618 / H37Rv)) (UniProt P9WQA3)", "sequence (P9WQA3 whole entry, looked up)": "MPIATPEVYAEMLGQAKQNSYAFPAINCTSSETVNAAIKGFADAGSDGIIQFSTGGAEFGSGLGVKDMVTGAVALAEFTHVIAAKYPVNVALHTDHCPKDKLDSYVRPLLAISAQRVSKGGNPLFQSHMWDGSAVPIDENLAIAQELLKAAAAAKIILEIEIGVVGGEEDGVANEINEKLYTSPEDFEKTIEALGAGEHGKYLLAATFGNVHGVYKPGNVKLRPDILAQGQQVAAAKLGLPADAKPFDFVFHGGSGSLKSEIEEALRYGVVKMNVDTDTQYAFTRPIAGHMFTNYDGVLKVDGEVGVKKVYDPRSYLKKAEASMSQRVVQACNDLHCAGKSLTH", "assay": "M. tuberculosis aldolase activity blockers – biochemical, fluorescence, strain H37Rv, primary screen (AID 588726);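 further: 0% = vehicle and 100% = reference inhibitor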", "conditions": "purified M. tuberculosis FBA, fluorescence read-out, at 1 µM, stronger effect = higher value", "values": [{"molecule": "CCOC(=O)c1c(CN2CCOCC2)n(-c2ccccc2)c2ccc(O)cc12", "inhibition": "-1.31%"}, {"molecule": "CCOC(=O)c1c(C)[nH]c(C(=O)NCCN2CCOCC2)c1C", "inhibition": "1.62%"}, {"molecule": "O=C(NCC1CC1)c1onc(CSc2ccccc2)c1C(=O)NCC1CC1", "inhibition": "3.54%"}, {"molecule": "O=C(NCCN1CCOCC1)c1c(F)c(F)c(F)c(F)c1F", "inhibition": "-2.22%"}, {"molecule": "COc1cc2c(cc1OC)CC1(CCCCC1)N=C2", "inhibition": "45% (active)"}, {"molecule": "CCOc1ccc2nc(C(=O)N3CCCC(C)C3)sc2c1", "note": "(stereo not drawn)", "inhibition": "0.22%"}, {"molecule": "CCOC(=O)[C@@H]1[C@H]2COc3cc(OC)ccc3[C@H]2N2C(=O)N(c3ccc(F)cc3)C(=O)[C@]12C", "inhibition": "0.06%"}, {"molecule": "Cc1ccc(S(=O)(=O)N(C)c2nc3ccccc3n3c(C(C)C)nnc23)cc1", "inhibition": "-0.15%"}, {"molecule": "Cc1ccc2nc(NCCCNC(=O)c3cnccn3)c(C#N)cc2c1", "inhibition": "22.9%"}, {"molecule": "CCc1nnc(NC(=O)CSc2nc3ccccc3c(=O)n2CCCOC)s1", "inhibition": "-4.95%"}, {"molecule": "N#Cc1cnn2cc(CCN3CCOCC3)c(-c3ccc(F)cc3)nc12", "inhibition": "15.8%"}, {"molecule": "Cc1nc(NNC(=O)c2ccccc2)cc(-c2ccccc2)n1", "inhibition": "1.26%"}, {"molecule": "CCc1cc(=O)oc2cc(C)cc(OCC(=O)N3CCC[C@@H]3C(=O)O)c12", "inhibition": "106% (active)"}, {"molecule": "CCN(CC)CCNCc1ccc(OCc2ccc(Cl)nc2)c(OC)c1", "inhibition": "-0.85%"}, {"molecule": "CCCCN1CC(COc2ccccc2)Oc2cccc(F)c2S1(=O)=O", "note": "(stereo not drawn)", "inhibition": "-2.92%"}, {"molecule": "COc1ccc(OCC(=O)N2CCN(C(=O)c3cccs3)CC2)cc1", "inhibition": "1.53%"}, {"molecule": "O=C(Nc1ccccc1Cl)/C(Cl)=C(\\Cl)S(=O)c1ccccc1", "note": "(stereo not drawn)", "inhibition": "-3.21%"}, {"molecule": "CC(=O)c1cccc(-n2nnnc2SCC(=O)NNC(=O)C2CCCCC2)c1", "inhibition": "3.69%"}, {"molecule": "CC(=O)Nc1ccc(S(=O)(=O)Nc2cc(C)cn(Cc3ccc(C)cc3)c2=O)cc1", "inhibition": "-0.45%"}, {"molecule": "OCCNc1nc2ccccc2n1-c1ncnc2sc3c(c12)CCC3", "inhibition": "3.23%"}, {"molecule": "Cc1csc(NC(=O)C2CCN(S(=O)(=O)c3ccccc3)CC2)n1", "inhibition": "-1.66%"}, {"molecule": "COCC1CCCN(Cc2cn[nH]c2-c2cc3ccccc3o2)C1", "note": "(stereo not drawn)", "inhibition": "0.03%"}, {"molecule": "O=C(COc1ccc2ccccc2c1)N1CCN(C(=O)c2cccs2)CC1", "inhibition": "-0.2%"}, {"molecule": "O=C(NCC(=O)N1CCN(c2ccccc2O)CC1)c1ccc2ccccc2c1", "inhibition": "1.15%"}, {"molecule": "CC(=O)Nc1ccc(S(=O)(=O)NCC(=O)OCc2cc(=O)oc3ccc4ccccc4c23)cc1", "inhibition": "124% (active)"}, {"molecule": "COC(=O)c1c(NC(=O)CN2C(=O)NC(CCc3ccccc3)C2=O)sc2c1CCCCC2", "note": "(stereo not drawn)", "inhibition": "-0.99%"}, {"molecule": "Cc1ccc(-c2nc3ccccc3c(=O)n2-c2ccc(Br)cn2)cc1", "inhibition": "27.5% (active)"}, {"molecule": "CC(=O)Oc1ccc(C(C)=O)c2c1OCCO2", "inhibition": "5.05%"}, {"molecule": "Cc1ccc2nc(-c3cccnc3)c(NC3CCCC3)n2c1", "inhibition": "2.23%"}, {"molecule": "COCCN(C(=O)CC1CCCCC1)c1c(N)n(CC(C)C)c(=O)[nH]c1=O", "inhibition": "2.06%"}, {"molecule": "CCOc1ccc(C(C)=O)cc1COC(=O)CN1C(=O)NC2(CCCC2)C1=O", "inhibition": "-0.88%"}, {"molecule": "O=C(NCc1ccccc1)C1CNCC(C(=O)NCc2ccccc2)C1", "note": "(stereo not drawn)", "inhibition": "-0.79%"}, {"molecule": "Cc1ccc2c(CN3CCN(S(=O)(=O)c4ccccc4C(F)(F)F)CC3)cc(=O)oc2c1", "inhibition": "2.71%"}, {"molecule": "CC1=CC2=NC(=O)CC(C)(C(=O)N(CC(=O)NC(C)(C)C)Cc3ccccc3)N2C=C1", "note": "(stereo not drawn)", "inhibition": "39.1% (active)"}, {"molecule": "O=C(COc1ccccc1Cl)N1CCCCCCC1", "inhibition": "3.37%"}, {"molecule": "COc1ccc(-n2c(C)cc(C(=O)CN3C(=O)NC4(CCc5ccccc54)C3=O)c2C)cc1", "note": "(stereo not drawn)", "inhibition": "1%"}, {"molecule": "COCCCNC(=O)CC1C[C@H](C(=O)N2CCCCC2)[C@@]2(CCc3ccccc3)c3[nH]c4ccccc4c3CCN2C1=O", "note": "(stereo partly drawn)", "inhibition": "0.45%"}, {"molecule": "Nc1ncnc2c1ncn2[C@@H]1O[C@H](C(=O)N2CCCN(Cc3ccccc3F)CC2)[C@@H](O)[C@H]1O", "inhibition": "-2.6%"}, {"molecule": "CCN(CC(=O)Nc1cc(Cl)ccc1C)C(=O)CSCc1ccc(C)cc1", "inhibition": "2.85%"}, {"molecule": "Cc1ccc(C)c(S(=O)(=O)N2CC(=O)Nc3ccccc32)c1", "inhibition": "31.2% (active)"}, {"molecule": "CCOC(=O)c1c(C)c(C(=O)NCCc2ccc(S(N)(=O)=O)cc2)c(C)n1CC", "inhibition": "-2.42%"}, {"molecule": "CCS(=O)(=O)Nc1ccc(C2=NN(C(C)=O)C(c3cccs3)C2)cc1", "note": "(stereo not drawn)", "inhibition": "591% [above what the read-out allows, likely interference] (active)"}, {"molecule": "Clc1ccc(-c2nc3ccccn3c2CN2CCSCC2)cc1", "inhibition": "0.24%"}, {"molecule": "CCN1CCCC1CNC(=O)c1ccc2c(c1)NC(=O)/C(=C\\c1ccccc1F)S2", "note": "(stereo not drawn)", "inhibition": "-6.09%"}, {"molecule": "O=C(CN1C(=O)c2cccc3cccc(c23)C1=O)N1CCCCC1", "inhibition": "31.8% (active)"}, {"molecule": "CC(C)COP(=O)(c1ccc(N(C)C)cc1)C(Nc1ccccc1)c1cccnc1", "note": "(stereo not drawn)", "inhibition": "6.04%"}, {"molecule": "S=c1[nH]cc(-c2ccc(Cl)cc2)n1-c1ccccc1", "inhibition": "-0.17%"}, {"molecule": "Cc1ccccc1N1CC(c2nc3ccccc3[nH]2)CC1=O", "note": "(stereo not drawn)", "inhibition": "0.05%"}, {"molecule": "O=C(COc1ccc(-c2ccccc2)cc1)NN=C1CCCC1", "inhibition": "4.25%"}, {"molecule": "O=C(O)c1n[nH]nc1-c1ccccc1", "inhibition": "113% (active)"}, {"molecule": "O=C1COc2ccc(NC(=O)N3CCN(c4ccc(F)cc4)CC3)cc2N1", "inhibition": "1.24%"}, {"molecule": "CC(Oc1cccc(Cl)c1)C(=O)NC1CC(C)(C)NC(C)(C)C1", "note": "(stereo not drawn)", "inhibition": "0.76%"}, {"molecule": "CSCCC(NS(=O)(=O)c1ccc(C)cc1)C(=O)N1CCCC1", "note": "(stereo not drawn)", "inhibition": "-1.91%"}, {"molecule": "CCC(C)N(C(=O)COC(=O)c1nc(Cl)ccc1Cl)C1CCS(=O)(=O)C1", "note": "(stereo not drawn)", "inhibition": "0.03%"}, {"molecule": "COc1ccc(S(=O)(=O)NC(=O)C2(C)CCN2C(=O)c2ccccc2CCc2ccccc2)cc1", "note": "(stereo not drawn)", "inhibition": "0.28%"}, {"molecule": "CC(=O)NC(Cc1ccc(F)c(F)c1)C(=O)NC1CCN(C(=O)c2ccc(C)cc2)CC1", "note": "(stereo not drawn)", "inhibition": "-2.53%"}, {"molecule": "CC(C)Cc1nnc(N)s1", "inhibition": "0.9%"}, {"molecule": "CC1CCCCC1NC(=O)CN1CCC(O)(c2ccc3c(c2)OCO3)CC1", "note": "(stereo not drawn)", "inhibition": "-4.2%"}, {"molecule": "CCO[C@@H]1OC(C(=O)NC2CC2)=C[C@H](C)[C@H]1CCCO", "inhibition": "-0.48%"}, {"molecule": "O=C1CC2(CCN(C(=O)COc3ccc(F)cc3)CC2)Oc2ccccc21", "inhibition": "6.06%"}, {"molecule": "Nn1c(Cc2cccc3ccccc23)nnc1SCC(=O)N1CC(=O)Nc2ccccc21", "inhibition": "1.67%"}, {"molecule": "CS(=O)(=O)Nc1ccc(C2=NN(S(C)(=O)=O)C(c3cccs3)C2)cc1", "note": "(stereo not drawn)", "inhibition": "73.8% (active)"}, {"molecule": "O=C(COc1ccc([N+](=O)[O-])cc1Cl)Nc1ccc2[nH]c(=O)[nH]c2c1", "inhibition": "-1.08%"}, {"molecule": "Cc1ccccc1/[N+]([O-])=C/c1ccncc1", "inhibition": "0.03%"}, {"molecule": "O=C(CSc1nnc(-c2ccccc2O)o1)NC1CCCCC1", "inhibition": "0.67%"}, {"molecule": "CCCCn1c(SCc2ncc(-c3ccccc3)o2)nc2cc(S(N)(=O)=O)ccc21", "inhibition": "-3.35%"}, {"molecule": "N#CC1(Nc2ccc(-c3ccc(Cl)cc3)cc2)CCCC1", "inhibition": "-1.27%"}, {"molecule": "COc1ccc(C2CC(c3cccs3)Nc3nnnn32)cc1", "note": "(stereo not drawn)", "inhibition": "2.13%"}, {"molecule": "COC(=O)c1c(C)c(C)nc(N)c1C#N", "inhibition": "82.5% (active)"}, {"molecule": "CC(=O)N(C)c1ccc(NC(=O)Nc2cccc3ccccc23)cc1", "inhibition": "6.26%"}, {"molecule": "CCCn1nc2cc(C(=O)NCc3ccccc3)ccc2c1OCC", "inhibition": "57.5% (active)"}, {"molecule": "COc1cccc(CNC(=O)C(=O)NCCC2CCCCN2S(=O)(=O)c2ccc(C)cc2)c1", "note": "(stereo not drawn)", "inhibition": "1.18%"}, {"molecule": "Cc1ccc(C2CC(c3cccc(Br)c3)n3nc(N)nc3N2)cc1", "note": "(stereo not drawn)", "inhibition": "5.98%"}, {"molecule": "CCCCN(C)CCCNC(=O)c1cc(-c2cccs2)nc2ccccc12", "inhibition": "140% (active)"}, {"molecule": "O=C(NCc1ccccc1)c1onc(CSc2nc3ccccc3[nH]2)c1C(=O)NCc1ccccc1", "inhibition": "27.9% (active)"}, {"molecule": "Cc1coc2c1c(C)cc1oc(=O)c(CC(=O)NCC(=O)N[C@H](C(=O)O)C(C)C)c(C)c12", "inhibition": "105% (active)"}, {"molecule": "Cc1ccc(NC(=O)C2(N3CCC3=O)CCCCC2)cc1", "inhibition": "-1.03%"}, {"molecule": "Cc1ccc(Cc2c(-c3ccccc3)nc3ccc(Cl)cn23)cc1", "inhibition": "-2.09%"}, {"molecule": "CCN(CC(=O)Nc1c(F)cccc1F)C(=O)c1ccc(-c2ccc(C(C)=O)cc2)o1", "inhibition": "142% (active)"}, {"molecule": "C#Cc1cc(N2CCN(C(=O)c3ccoc3)CC2)n2nc(-c3cccc(Cl)c3)cc2n1", "inhibition": "51.1% (active)"}, {"molecule": "CCOc1cc(/C=N/NC(=O)c2ccc(CSc3nncn3C)cc2)ccc1OCC(=O)N1CCOCC1", "inhibition": "-1.98%"}, {"molecule": "CCC(C)(C)n1nnnc1CN1CCN(c2nc3ccc(C)cc3cc2C#N)CC1", "inhibition": "3.89%"}, {"molecule": "COc1cc2c(cc1OC)C(C(C)C)=NC(C)(C)C2", "inhibition": "140% (active)"}, {"molecule": "Cc1noc(C)c1S(=O)(=O)N(C)C[C@H]1Oc2c(NC(=O)Nc3ccc4c(c3)OCO4)cccc2C(=O)N([C@H](C)CO)C[C@@H]1C", "inhibition": "-0.42%"}, {"molecule": "Cc1ccc(NC(=O)COC(=O)CN2CCSC2=O)cc1F", "inhibition": "-1.26%"}, {"molecule": "CC1CCCN(c2ccc(C(=O)NCCc3ccccc3)cn2)C1", "note": "(stereo not drawn)", "inhibition": "2.27%"}, {"molecule": "Cc1cccc(-c2nc3ccc(C(=O)NCCN4CCN(C)CC4)cc3nc2-c2cccc(C)c2)c1", "inhibition": "25.3%"}, {"molecule": "CCOc1ccc2c(=O)c(-c3ccc4c(c3)OCCCO4)c(C)oc2c1", "inhibition": "-0.24%"}, {"molecule": "COc1ccc(NC2CC(=O)N(C)C2=O)cc1", "note": "(stereo not drawn)", "inhibition": "1.09%"}, {"molecule": "COc1ccc(/C=N/n2c(C)cc(C)cc2=O)cc1", "inhibition": "3.54%"}, {"molecule": "CN(C)c1ccc(/C=N/NC(=O)c2ccc(Cn3cc(Br)cn3)o2)cc1", "inhibition": "0.83%"}, {"molecule": "Cn1c(=O)c2c(SCC(=O)NCC3CCCO3)nc(CC(C)(C)C)nc2n(C)c1=O", "note": "(stereo not drawn)", "inhibition": "-0.73%"}, {"molecule": "O=C1C2N=NN(CC(=O)N3N=C(c4cccc5ccccc45)CC3c3ccccc3)C2C(=O)N1c1ccccc1", "note": "(stereo not drawn)", "inhibition": "11.2%"}]}]}
